ST2 inh: inhibitors of human ST2 (IL1RL1) binding to IL-33; AID 1259354; inhibition, % for hits at 17 µM; hit rate 2.3% among 78,000; AlphaLISA ST2-Fc/biotin-IL-33 interaction, 1 h; in the data active means inhibition above about 30%
Target sequence (Q01638 whole entry, looked up): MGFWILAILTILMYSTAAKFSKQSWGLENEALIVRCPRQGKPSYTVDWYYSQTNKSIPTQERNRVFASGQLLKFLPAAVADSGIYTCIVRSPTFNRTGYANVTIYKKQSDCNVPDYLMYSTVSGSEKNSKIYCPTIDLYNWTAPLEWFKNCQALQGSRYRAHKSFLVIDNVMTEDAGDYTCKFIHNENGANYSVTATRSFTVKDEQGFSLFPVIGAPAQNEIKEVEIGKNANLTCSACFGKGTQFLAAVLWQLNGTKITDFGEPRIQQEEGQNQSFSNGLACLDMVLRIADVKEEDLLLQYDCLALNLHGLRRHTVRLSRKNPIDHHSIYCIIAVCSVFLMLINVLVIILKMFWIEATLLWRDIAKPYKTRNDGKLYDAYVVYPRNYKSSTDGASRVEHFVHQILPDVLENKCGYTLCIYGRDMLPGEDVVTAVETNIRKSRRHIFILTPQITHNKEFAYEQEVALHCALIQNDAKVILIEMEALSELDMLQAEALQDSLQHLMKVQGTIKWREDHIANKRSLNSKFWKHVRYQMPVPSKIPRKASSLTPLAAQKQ
The depositor's hits bear a star; ! = a repeat was not active. The entries come from a sample that favours hits as a whole.

Results for COc1ccccc1C1C(Oc2ccccc2C)C(=O)N1c1cccc([N+](=O)[O-])c1 (configuration not stated) ?
ST2 inh: 33%*

Results for COc1cccc(NC(=O)Nc2nnc(-c3ccccc3Br)s2)c1 ?
ST2 inh: inactive

How did Cc1cc(C)n(-c2cccc3cccnc23)n1 do in these assays?
ST2 inh: inactive

What do the screens show for `O=C(CN1C(=O)C2CCCCN2C(=O)c2ccccc21)NCc1ccc2c(c1)OCO2` (configuration not stated)?
ST2 inh: inactive

What do the screens show for `COc1ccc(C(=O)N[C@H]2CC[C@]3(C)CCC([C@H](C)C(=O)N(C)Cc4cccnc4)[C@H](O)[C@H]3[C@@H]2C)cc1` (some centres not stated)?
ST2 inh: 53%*

What do the screens show for `COc1ccc(N2CCN(Cc3ccc(C)o3)CC2)cc1`?
ST2 inh: inactive

Results for N#Cc1ccccc1Cn1cc(C=C2C(=O)NC(=O)NC2=O)c2ccccc21 ?
ST2 inh: inactive

How did COc1ccc(CN2CCN(Cc3cccc([N+](=O)[O-])c3)CC2)c(OC)c1OC do in these assays?
ST2 inh: inactive

What do the screens show for `CCCCC(=O)Nc1ccc(NC(=O)c2cccs2)cc1OC`?
ST2 inh: inactive

Results for CCCc1nc(C)c(Cn2cnc3sc4c(c3c2=O)CCNC4)s1 ?
ST2 inh: inactive

How did O=C1S/C(=C\c2ccc(O)cc2)C(=O)N1c1ccc(O)cc1 do in these assays?
ST2 inh: inactive

What do the screens show for `NS(=O)(=O)c1ccc(N2CCC(c3ccc(Cl)cc3)=N2)cc1`?
ST2 inh: inactive

What do the screens show for `N#C/C(=C\c1cccc(F)c1)c1nc(-c2cc3ccccc3oc2=O)cs1`?
ST2 inh: inactive

Results for Cc1cccc(Oc2nc3c(c(=O)n(C)c(=O)n3C)n2Cc2ccc(F)cc2)c1 ?
ST2 inh: inactive

How did Cc1nc(C)c(CN2CCC(Cn3cc(C4CC4)nn3)CC2)nc1C do in these assays?
ST2 inh: inactive

Results for NS(=O)(=O)c1ccc(NC(=O)c2cccs2)cc1 ?
ST2 inh: inactive

How did COc1cc(NCCNC(=O)c2ccncc2)ncn1 do in these assays?
ST2 inh: inactive

Results for Cc1cccc(OCC(O)CN2C(=O)NC(C)(C)C2=O)c1 (configuration not stated) ?
ST2 inh: inactive

What do the screens show for `Cc1nn(S(=O)(=O)c2ccccc2)c(C)c1Sc1ccc([N+](=O)[O-])cc1`?
ST2 inh: inactive

How did CCN(CC)c1ccc(C2C(C(=O)Nc3ccc(C)cn3)=C(C)NC3=C2C(=O)CC(C)(C)C3)cc1 (configuration not stated) do in these assays?
ST2 inh: inactive

What do the screens show for `COc1ccc(CC(=O)NCc2ccc(-n3ccnc3C)cc2)cc1`?
ST2 inh: inactive

What do the screens show for `CCC1Oc2ccccc2N(CC(=O)NCCCN2CCOCC2)C1=O` (configuration not stated)?
ST2 inh: inactive

What do the screens show for `Cc1ccc(N2NC(=O)/C(=C/c3ccccc3OCC#N)C2=O)cc1Cl`?
ST2 inh: inactive

Results for CCSC1=N/C(=C\c2ccc(C)s2)C(=O)S1 ?
ST2 inh: 57%*

Results for COC(=O)c1c[nH]n2c(=O)c(Cc3ccccc3C)c(C)nc12 ?
ST2 inh: 53%*

How did COc1cccc(-c2ccccc2NC(=O)C2CCN(Cc3cccc4ncccc34)CC2)c1 do in these assays?
ST2 inh: inactive

How did O=[N+]([O-])c1ccc(-c2nnc(S)n2-c2ccccc2)cc1 do in these assays?
ST2 inh: inactive

What do the screens show for `O=[N+]([O-])c1ccc(N2CCN(S(=O)(=O)Cc3ccccc3)CC2)cc1NCc1cccnc1`?
ST2 inh: inactive

What do the screens show for `COc1ccc2cc3cc(C(=O)NCCCN4CCN(C)CC4)oc3nc2c1`?
ST2 inh: inactive

How did O=C1S/C(=C\c2ccccc2Cl)C(=O)N1c1ccc(O)cc1 do in these assays?
ST2 inh: 38%*

How did COc1ccc(NC2=CC(=NS(=O)(=O)c3cc(C)ccc3C)c3ccccc3C2=O)cc1 do in these assays?
ST2 inh: 95%*

What do the screens show for `CC(C)(C)n1cnc2cc(NCc3ccc(Cl)cc3Cl)ccc21`?
ST2 inh: inactive

Results for COc1cc(NC(=O)c2cc3nc(-c4ccco4)cc(C(F)(F)Cl)n3n2)cc(OC)c1OC ?
ST2 inh: inactive

Results for CCC1CCCCN1CCCNC(=O)c1cc2cc3ccc(OC)cc3nc2o1 (configuration not stated) ?
ST2 inh: inactive

How did CN1CCC(N2CCOC(CCNC(=O)c3ccccc3O)C2)CC1 (configuration not stated) do in these assays?
ST2 inh: inactive

How did O=c1[nH]nc(SCCO)c(=O)[nH]1 do in these assays?
ST2 inh: inactive

What do the screens show for `CCN(CC)CCN(C)Cc1cc(I)c(O)c(OC)c1`?
ST2 inh: 94%*

What do the screens show for `Cn1c(=O)c2c(nc(Br)n2Cc2ccc(F)cc2)n(C)c1=O`?
ST2 inh: inactive

How did CCCCn1c(=N)n(CCOc2ccc(C)cc2)c2ccccc21 do in these assays?
ST2 inh: inactive

What do the screens show for `CCCCN(CCCC)S(=O)(=O)c1ccc(C(=O)Nc2nnc(-c3ccc(F)cc3)o2)cc1`?
ST2 inh: inactive

How did O=C(Nc1cc2cccc([N+](=O)[O-])c2oc1=O)c1ccc(Cl)c([N+](=O)[O-])c1 do in these assays?
ST2 inh: inactive

Results for COc1ccc(C2CC(c3ccccc3)n3nc(N)nc3N2)cc1 (configuration not stated) ?
ST2 inh: inactive

What do the screens show for `O=C(NCC1(c2cccc(F)c2)CCOCC1)c1cn2c(n1)CNCC2`?
ST2 inh: inactive

What do the screens show for `C=CCN1C(=Nc2cccnc2)SCC1(O)c1ccc(OC)cc1` (configuration not stated)?
ST2 inh: 61%*

What do the screens show for `CCOC(=O)c1c(NC(=O)c2cc3ccccc3oc2=O)sc2c1CCN(CC)C2`?
ST2 inh: 33%*

Results for Cc1nc(CCN(C)C(=O)c2cccc(NCc3ccc(C)s3)c2)no1 ?
ST2 inh: inactive

What do the screens show for `O=C(Nc1ccc(O)c(-c2nc3ccccc3o2)c1)c1cccc(Cl)c1Cl`?
ST2 inh: inactive

Results for O=C(O)CNc1cc(-c2ccccc2C(F)(F)F)c2cc[nH]c2n1 ?
ST2 inh: inactive

What do the screens show for `NC(=O)c1cc2cc(Br)ccc2oc1=Nc1ccccc1`?
ST2 inh: 33%*

Results for COc1ccc(C2C(C(=O)Nc3ccc(F)cc3)c3cc(OC)c(OC)cc3C(=O)N2C)cc1 (configuration not stated) ?
ST2 inh: inactive

Results for N#Cc1cc2c(nc1SCc1ccccc1F)CCC2 ?
ST2 inh: inactive

What do the screens show for `COc1cccc(OC)c1CNC(=O)c1cc(NC(C)=O)ccc1Cl`?
ST2 inh: inactive

How did CC(=O)Nc1ccc(S(=O)(=O)NC2CCCCC2)cc1 do in these assays?
ST2 inh: inactive

Results for CC(=O)c1ccc(NC(=O)C(Cc2ccccc2)N2C(=O)c3ccccc3C2=O)cc1 (configuration not stated) ?
ST2 inh: inactive

What do the screens show for `O=C1c2cccc3cccc(c23)C(=O)N1c1cc(=O)c2ccccc2[nH]1`?
ST2 inh: inactive

Results for COc1ccccc1NC1=CC(=NS(=O)(=O)c2cccs2)c2ccccc2C1=O ?
ST2 inh: 90%*

How did O=C1OC(c2cccc(I)c2)=N/C1=C\c1ccc([N+](=O)[O-])cc1 do in these assays?
ST2 inh: inactive

What do the screens show for `CN1CCN(CCCOc2ccc(C(C)(C)c3ccccc3)cc2)CC1`?
ST2 inh: inactive

Results for COc1ccc(-c2cc(C(F)(F)F)nc(NCc3cccs3)n2)cc1 ?
ST2 inh: inactive

High-throughput results deposited in PubChem BioAssay by Paczesny and Yang Labs, IUPUI and University of Michigan.
